Screening data deposited in PubChem BioAssay by National Center for Advancing Translational Sciences (NCATS).
Only some compounds are listed: those with a hit (about 2.3% of all), similar ones and a draw of the others.
A549 tox – Nrf2 qHTS screen for inhibitors: counterscreen for cytotoxicity; actives 0.16% (n = 390,000); Potency, µM (top dose mostly 46 µM), actives largely listed as inhibitors; A549 ARE-Fluc cells, CellTiter-Fluor viability, 18-24 h
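Cytotoxicity counterscreen: CellTiter-Fluor fluorescence was measured in A549 ARE_Fluc cells after 18-24 h of compound exposure in a concentration series. The subsequent BugLite luminescent read reports ARE-luciferase activity.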
Mito fusion act – qHTS Assay for Small Molecule Inhibitors of Mitochondrial Division or Activators of Mitochondrial Fusion; Potency, µM (titrated, usually from 46.1 µM), actives largely listed as activators; AID 485298, 2010; S. cerevisiae fusion-defective mutant growth rescue, CellTiterGlo 48 h; actives 0.23% (n = 320,000); further: nearly all actives have a fitted effect of over 45% in size
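Luminescent cell viability in 1536-well qHTS format served as the measure of rescued growth in ts fusion-mutant S. cerevisiae cultured on non-fermentable YPEG for 48 hours at 37C.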
miR-21 reporter – qHTS Assay for Modulators of miRNAs and/orActivators of miR-21; HeLa miR-21 FLuc reporter, luciferase, 48 h; Potency, µM (doses to about 38.3 µM), actives largely listed as activators; 340,000 tested, under 10 active; AID 2288, 2010;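 further: miR-21 action dims this reporter so a rising signal means less miR-21 action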
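HeLa cells endogenously expressing miR-21, stably carrying CMV-driven firefly luciferase with a downstream miR-21 binding site, 2000 cells/well. Titrations up to approximately 40 uM, 48 hours; luciferase luminescence read.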
Nrf2 ARE act – qHTS of Nrf2 Activators; AREc32 ARE-luciferase reporter (MCF7-derived line), luminescence, 24 h; Potency, µM (doses to about 46.1 µM), actives largely listed as activators; actives 0.31% (n = 410,000); further: nearly all actives have a fitted effect of over 65% in size
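AREc32 cells carrying an ARE-driven firefly luciferase, 1000 cells/well in OPTI-MEM with 5% FBS, dosed after overnight attachment and incubated 24 hr at 37 deg C. Steady-Glo luminescence read after 30 min at RT.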
Nrf2 inh – Nrf2 qHTS screen for inhibitors. Potency, µM (doses to about 46 µM), actives largely listed as inhibitors. actives 2.1% (n = 360,000). A549 ARE-Fluc reporter, luciferase luminescence, 18-24 h. AID 504444, 2011; further: nearly all actives have a fitted effect of over 60% in size
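Reporter: ARE-Fluc in A549. Exposure: 18-24 h, 37 °C, 5% CO2, 5% FBS OPTI-MEM. Readouts: fluorescent cytotoxicity (CellTiter-Fluor), then luminescent Nrf2 signal after BugLite.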
Hits are given with their value; . = inactive; ? = inconclusive; / = no result shown; ! = not active in a repeat; [ ] = remark or other dose. The call rests on the fitted dose curve; in most records, active means well fitted curve in the direction sought with a large enough effect; inconclusive means small, poorly fitted or top-dose-only effect, or another doubt; inactive means no such curve, though single readings can be large; an effect the other way counts as inactive or inconclusive.

SMILES	A549 tox	Mito fusion act	miR-21 reporter	Nrf2 ARE act	Nrf2 inh
COc1ccc([C@]23Cc4cc(OC)c(OC)cc4C(O2)c2c(cc(-c4ccccc4)oc2=O)O3)cc1	/	.[9.22 µM]	.[7.66 µM]	/	/
COc1ccc(C(=O)Nc2ccc(S(=O)(=O)N(C)c3ccccc3)cc2)cc1	.	/	/	.	21µM
COCc1c(C(=O)OCC(=O)c2c(N)n(CC(C)C)c(=O)n(C)c2=O)oc2ccccc12	.	.	.	.	21µM
Cc1cc(C)n(CC(=O)NNC(=O)COc2ccc(F)cc2Br)n1	.	.	/	.	.
COCCCNC(=O)Cc1c(C)c2cc3c(cc2oc1=O)OC(C)(C)CC3	.	.	.	.	.
CC(=O)N1CCN(c2ccnc3cc(Cl)ccc23)CC1	.	.	.	.	?
c1csc(-c2nc3ccccn3c2Nc2ccc3c(c2)OCCO3)c1	.	/	.	.	23µM
O=C(O)c1ccc(N/N=C/C=C/c2ccc([N+](=O)[O-])o2)cc1	?	.	.	14µM	?
O=S(=O)(c1nccs1)N1CCN(c2nc(-c3cccs3)nc3ccccc23)CC1	.	/	/	/	?
COc1ccc(CCNC(=O)c2ccc(-c3ccc([N+](=O)[O-])cc3)o2)cc1OC	.	.	.	.	26µM
CCOC(=O)c1c(-c2ccccc2)csc1NC(=O)CCN1CCOCC1	.	11µM	.	.[9.22 µM]	.
COc1nc(N(C)S(=O)(=O)c2ccc(C)cc2)nc(C)c1Br	.	.	.	.	4.1µM
CCOC(=O)c1c(C)[nH]c(C(=O)OCC(=O)Nc2sccc2C(N)=O)c1C	?	.	/	.	8.2µM
CC(C)(C)C(=O)Nc1ccc(Sc2ccc([N+](=O)[O-])cc2)cc1	.	.	.	.	16µM
c1ccc(-c2nnc3n2CCCC3)cc1	.	.	.	.	.
O=C1c2ccccc2-c2onc3c(NCCO)cc(NC4CCCCC4)c1c23	?	/	?	.	21µM
CC[C@]12c3[nH]c4ccc(Cl)cc4c3CCN1C(=O)[C@@H](CC(=O)NCCN1CCOCC1)C[C@@H]2C(=O)N1CCN(C(=O)c2ccco2)CC1	.	/	/	.	.
COc1ccc([C@H]2[C@H](c3ccccc3)C(=O)N2Cc2ccccc2)cc1COc1ccc(NC(C)=O)cc1	.	/	/	/	?
N=c1n(CCN2CCOCC2)c2ccccc2n1CC(=O)c1cccc([N+](=O)[O-])c1	.	.	.	3.2µM	.
CCC1(C)Cc2c(sc3nnn(Cc4ccccc4Cl)c(=O)c23)CO1 (stereo unspecified)	.	.	.	.	15µM
Cc1sc2ncnc(N3CCC(C(=O)N(C)CC(=O)Nc4cccc(F)c4)CC3)c2c1C	/	/	/	.	/
O=C(NCCc1ccccc1)c1nc(-c2ccc(Cl)cc2)n2c1CCCCC2	.	/	.	.	?
Cc1cc(F)ccc1S(=O)(=O)Nc1ccccc1C(=O)Nc1ccccc1N1CCOCC1	.	.	.	.	21µM
O=S(=O)(c1cccc(C(F)(F)F)c1)N1CCC(Oc2ccc(-n3cnnn3)cc2)CC1	?	/	.	.	18µM
CC(=O)C1=C(O)C(=O)N(Cc2cccnc2)C1c1ccc(C(C)C)cc1 (stereo unspecified)	.	4.5µM	.	.	.
SMILES	A549 tox	Mito fusion act	miR-21 reporter	Nrf2 ARE act	Nrf2 inh
COc1ccc(CCNC(=O)c2cc3sc(Cl)cc3n2C)cc1OC	.	.	.	.	26µM
COc1cc(-c2noc(-c3ccc(N4CCOCC4)c([N+](=O)[O-])c3)n2)cc(OC)c1OC	.	/	.	.	?
Cc1ccc(S(=O)(=O)N2CCOCC2)cc1NC(=O)COc1cccc(-n2cnnn2)c1	.	.	/	.	.
N/C(=N\OC(=O)c1ccccc1Cl)c1ccncc1	.	.	.	8.9µM	?
CCOC(=O)c1c(-c2ccc(C)o2)csc1NC(=O)CN1CCOCC1	.	.	.	.	.
O=C(CSc1ncnc2ccccc12)NCc1ccco1	.	.	.	.	.
O=c1cc(-c2ccccc2Cl)oc2cccc(O)c12	.	.	.	.	.
CCOc1ccccc1C(=O)N(Cc1ccc(N(C)C)cc1)CC1CCCO1 (stereo unspecified)	.	/	.	.	.
CC(=O)c1c(C)[nH]c(C(=O)OCC(=O)NCc2cccs2)c1C	.	.	/	.	15µM
Cc1ccc(S(=O)(=O)N2CCCN(c3nc(-c4cccs4)nc4ccccc34)CC2)cc1	.	/	/	/	.
Cc1ccc(C(=O)c2cn(CC(=O)Nc3ccc(C)cc3Cl)c3nc(C)ccc3c2=O)cc1	.	/	.	.	.
CCCCN1C(=O)c2[nH]nc(-c3ccccc3O)c2C1c1ccc(OCc2ccccc2)cc1 (stereo unspecified)	?	/	?	.	15µM
Oc1cccc(C(Nc2nccs2)c2ccc3cccnc3c2O)c1 (stereo unspecified)	.	.	.	.	16µM
COc1ccccc1CNC(=O)CN1C(=O)CCn2nc(-c3ccccc3)cc21	.	/	.	.	.
O=C(Nc1nc(-c2cccs2)cs1)C1CC(=O)N(c2ccc3c(c2)OCCO3)C1 (stereo unspecified)	.	/	/	/	.
Cc1ccc(NC(=S)Nc2ccc(C(C)C)cc2)cc1S(=O)(=O)N1CCCCCC1	?	.	.	.	12µM
COc1ccc(CN(C(=O)CSc2nnc(-c3ccccc3F)o2)c2ccc(F)cc2)cc1	.	.	.	.	21µM
CC1CC=CC2C1C(=O)N(Cc1ccccc1)C2c1ccc(-c2ccc(F)cc2)cc1F (stereo unspecified)	.	/	/	/	?
COc1ccc(CCNC(=O)c2ccc(N(C)S(=O)(=O)c3ccc(C)cc3)cc2)cc1	.	.	.	.	?
COc1ccccc1CCNC(=O)c1nc(-c2cccs2)no1	.	.	.	.	?
COc1cccc(C(=O)Nc2cccc(-c3cn4ccsc4n3)c2)c1OC	.	/	.	.	/
COc1ccc(CCNC(=O)c2nn(C)c3c2CS(=O)(=O)c2ccccc2-3)c(OC)c1	.	.	.	.	23µM
CC(C)COc1ccc(C(=O)Nc2ccc(NC(=O)c3ccco3)c(Cl)c2)cc1	?	.	.	.	16µM
O=c1c(Sc2ccccc2)c(C(F)(F)F)[nH]n1-c1ccccc1	?	.	.	.	21µM
C=CCc1cc(F)c(S(=O)(=O)N2CCN(S(=O)(=O)c3ccc4c(c3)OCCO4)CC2)cc1F	.	/	/	/	.
SMILES	A549 tox	Mito fusion act	miR-21 reporter	Nrf2 ARE act	Nrf2 inh
CNC(=S)N1CCN(c2nc(-c3cccc(OC)c3)cs2)CC1	.	.	.	.	18µM
Cc1ccc(C)c(N(C)C(=O)C2CCN(c3ncnc4c3nc3n4CCCCC3)CC2)c1	.	/	.	.	.
O=C(NC1CCCCC1)c1ccc(CSc2nc3ccncc3n2Cc2ccccc2)cc1	.	/	.	.	?
O=C(Nc1ccc(C(F)(F)F)cc1)N1CCN(c2ccnc3cc(Cl)ccc23)CC1	?	?	?	.	18µM
COc1ccc(CNC(=O)c2ccc3ccccc3n2)cc1OC	.	.	.	.	13µM
CCOc1ccc(CCNC(=O)c2ccc3ccccc3n2)cc1OCC	.	.	.	.	?
